Only a selection was taken, and hits are over-represented in it overall.
NTMT1 inhibitor: Primary qHTS for Inhibitors of N-terminal methyltransferase 1 (NTMT1): MTaseGlo Assay. hit rate 2.5% among 59,000. Potency, µM (top dose mostly 114 µM), hits mostly inhibitors. NTMT1 MTase-Glo SAH luminescence, purified enzyme; also: nearly all actives have a fitted effect of over 65% in size
GALC G270D act: A Novel Cell-Based Assay to Identify Small Molecules for B -Galactocerebrosidase. P54803. 145M-Twi-hGALC-G270D cells (Twitcher mouse brain line with human GALC G270D), HMU-beta-Gal fluorescence, 48 h. Potency, µM (series often up to 57.5 µM), hits mostly activators. hit rate 0.1% among 45,000; also: nearly all actives have a fitted effect of over 65% in size
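Brain-derived Twitcher mouse 145M-Twi cells stably expressing human GALC-G270D or wild-type GALC, treated live, then residual GALC activity read by fluorescence of HMU-b-Gal substrate (0.1 mM final) in citrate-phosphate buffer pH 5.2 with sodium taurocholate. Signal increase indicates enhancement.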
FH mod: Identification of activators of human fumarate hydratase by quantitative high-throughput screening. FH coupled MDH/diaphorase resazurin fluorescence, 15 min. Fumarate hydratase, mitochondrial (Homo sapiens), P07954. Potency, µM (titrated, usually from 79.9 µM), actives largely listed as inhibitors. AID 1347055, 2019. hit rate 0.22% among 54,000; also: the screen sought activators but most active calls are inhibition curves; nearly all actives have a fitted effect of over 45% in size
Target sequence (P07954 whole entry, looked up): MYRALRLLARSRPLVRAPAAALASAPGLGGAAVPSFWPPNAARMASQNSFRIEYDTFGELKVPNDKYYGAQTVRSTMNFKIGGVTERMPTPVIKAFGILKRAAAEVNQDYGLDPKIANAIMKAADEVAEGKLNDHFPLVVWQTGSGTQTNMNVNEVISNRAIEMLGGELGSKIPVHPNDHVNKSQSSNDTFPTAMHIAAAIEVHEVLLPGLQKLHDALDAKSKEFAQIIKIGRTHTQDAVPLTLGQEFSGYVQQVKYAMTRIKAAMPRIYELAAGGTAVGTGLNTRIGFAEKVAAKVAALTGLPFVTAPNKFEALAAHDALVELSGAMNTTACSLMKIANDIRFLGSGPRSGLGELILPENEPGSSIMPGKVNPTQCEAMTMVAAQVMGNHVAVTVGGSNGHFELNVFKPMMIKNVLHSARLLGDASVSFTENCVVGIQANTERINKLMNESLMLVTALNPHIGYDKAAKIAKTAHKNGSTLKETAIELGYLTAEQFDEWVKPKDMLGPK
Hits are given with their value; ! = a repeat was not active. Calls follow the shape of the dose curve; as a rule, active = well fitted curve in the direction sought with a large enough effect; inconclusive = small, poorly fitted or top-dose-only effect, or another doubt; inactive = no such curve, though single readings can be large; an effect the other way counts as inactive or inconclusive.

Screening CC(=O)N1c2nc(-c3ccco3)nn2C2(CCCCC2)[C@@H]2CCCC[C@@H]21 returned NTMT1 inhibitor inactive, GALC G270D act inactive and FH mod inactive.
Screening CN1C/C=C/CCOc2cccc(c2)-c2ccnc(n2)Nc2cccc(c2)C1 returned NTMT1 inhibitor 39.8µM and FH mod inactive.
Screening Cc1ccc(CNC(=O)c2ccc(NC(=O)c3nsc4ccccc34)cc2)cc1 returned NTMT1 inhibitor inactive, GALC G270D act inactive and FH mod inactive.
`C=C(C)Cn1c(SCC(=O)c2cccs2)nc2sc3c(c2c1=O)CCCC3` gave NTMT1 inhibitor inactive and FH mod inactive.
C[C@@H]1CC(=O)Nc2cccc(-c3ccc4c(c3)c(-c3cnn(C)c3)nn4C)c2N1 was read as NTMT1 inhibitor inactive.
`Oc1ccc(NCc2ccccc2OCc2ccccc2Cl)cc1` gave NTMT1 inhibitor 44.7µM, GALC G270D act inactive and FH mod inconclusive.
COc1ccc(/C=C/c2nc(C#N)c(N3CCN(c4ccccc4)CC3)o2)cc1OC was read as NTMT1 inhibitor inactive, GALC G270D act inconclusive and FH mod inactive.
Screening CC(=O)Nc1sc2c(c1-c1ccccc1)CCN(C(=O)OC(C)(C)C)C2 returned NTMT1 inhibitor inactive.
For CC(C)c1ccc(Nc2ncnc3c2nc2n3CCCC2)cc1 the results were NTMT1 inhibitor 79µM, GALC G270D act inactive and FH mod inactive.
Screening c1nc(NCc2ccc3c(c2)OCO3)c2cc(-c3ccoc3)ccc2n1 returned NTMT1 inhibitor inactive.
Screening CCCCc1ccc(-n2nc3cc(C)c(NC(=O)Cc4ccccc4)cc3n2)cc1 returned NTMT1 inhibitor 79.4µM, GALC G270D act inactive and FH mod inactive.
CCc1cnc2c(c1SC(C(C)=O)C(=O)N(C)C)c(=O)n(C)c(=O)n2C (stereo unspecified) was read as NTMT1 inhibitor 25.1µM, GALC G270D act inactive and FH mod inactive.
Screening Cc1cc(C(C#N)c2ccc(Cl)cc2)c(Cl)cc1NC(=O)c1cc(I)cc(I)c1O (stereo unspecified) returned NTMT1 inhibitor 17.8µM!, GALC G270D act inactive and FH mod inconclusive.
`C=C(C(=O)O)C1CCC(C)C2CCC(=O)OC2(C)C1` (stereo unspecified) gave NTMT1 inhibitor inactive and FH mod inactive.
For CC(=O)N[C@H]1CSSC[C@@H](C(N)=O)NC(=O)[C@H](C(C)C)NC(=O)[C@H](C)NC(=O)[C@H](Cc2cnc[nH]2)NC1=O the results were NTMT1 inhibitor inactive.
COc1cc2c(NC3CCN(C4CCCCC4)CC3)nc(N3CCCN(C(C)C)CC3)nc2cc1OCCCN1CCCCC1 was read as NTMT1 inhibitor 20µM.
`COc1cc(OC)cc(N2CCN(C(=O)Nc3nc4cc(F)ccc4nc3OC)CC2)c1` gave NTMT1 inhibitor inactive.
Screening FC(F)(F)c1cc(-c2ccc(CNc3nc(-c4ccccc4C(F)(F)F)nc4ccccc34)cc2)cc(C(F)(F)F)c1 returned NTMT1 inhibitor inactive.
CCN(CC)CCCCn1c(-c2ccccc2)nc2c(NCc3ccccc3)nc(C)nc21 was read as NTMT1 inhibitor 89.1µM.
`C[C@H]1CN(C2COC2)CCN1c1ccc(Nc2cc(-c3ccnc(N4CCn5c(cc6c5CC(C)(C)C6)C4=O)c3CO)cn(C)c2=O)nc1` gave NTMT1 inhibitor inactive.
`CNc1oc(-c2cccc3ccccc23)nc1C(=O)Nc1cccc(C#N)c1` gave NTMT1 inhibitor inactive.
Screening CCOC(=O)c1cccc(Nc2cc(-c3ccccc3)ncn2)c1 returned NTMT1 inhibitor inconclusive, GALC G270D act inactive and FH mod inconclusive.
COc1ccc(OC)c(NC(=O)c2cc3cc4ccc(C)cc4nc3s2)c1 was read as NTMT1 inhibitor inactive, GALC G270D act inactive and FH mod inactive.
O=C(O/N=C1\c2ccccc2-c2nc3ccccc3nc21)c1ccco1 was read as NTMT1 inhibitor inconclusive and FH mod inactive.
For O=C(O[C@H]1[C@@H]2C=CO[C@@H](O[C@@H]3O[C@H](CO)[C@@H](O)[C@H](O)[C@H]3O)[C@@H]2[C@@]2(CO)O[C@@H]12)c1ccc(O)c(O)c1 the results were NTMT1 inhibitor inactive and FH mod inactive.
Screening COc1cc(/C=C/c2nc(C#N)c(N3CCCCCC3)o2)cc(OC)c1OC returned NTMT1 inhibitor inconclusive, GALC G270D act inactive and FH mod 28.2µM.
Screening COc1ccccc1NC(=O)CCS(=O)(=O)c1cc2c3c(c1)CCN3C(=O)CC2 returned NTMT1 inhibitor inactive, GALC G270D act inactive and FH mod inactive.
Screening CC1=C(C(=O)OC2CCCCCC2)C(c2ccc(Cl)cc2)CC(=O)N1 (stereo unspecified) returned NTMT1 inhibitor inactive, GALC G270D act inactive and FH mod inactive.
Screening CCCCCCOC(=O)/N=C(\N)c1ccc(NCc2nc3cc(C(=O)N(CCC(=O)OCC)c4ccccn4)ccc3n2C)cc1 returned NTMT1 inhibitor inactive and FH mod inactive.
For Cc1cc(C)cc(NC(=O)CSc2oc(-c3ccco3)nc2S(=O)(=O)c2ccc(Cl)cc2)c1 the results were NTMT1 inhibitor inactive, GALC G270D act inactive and FH mod inactive.
Screening COc1cc(OC)cc(-c2ccc3ncc4ccc(=O)n(-c5ccc(N6CCNCC6)c(C(F)(F)F)c5)c4c3c2)c1 returned NTMT1 inhibitor 42.9µM and FH mod inactive.
For CC(=O)NCCCCn1c2c(c3ccccc31)C(=O)NCC2 the results were NTMT1 inhibitor inactive and FH mod inactive.
For Cc1ccc(NC(=O)Cn2nc(Cc3ccncc3)c3ccccc3c2=O)c(Cl)c1 the results were NTMT1 inhibitor inconclusive, GALC G270D act inactive and FH mod inactive.
Screening COc1ccccc1/C=C/c1nc(C#N)c(N2CCCCC2)o1 returned NTMT1 inhibitor inactive, GALC G270D act inactive and FH mod inactive.
Screening CN(C)S(=O)(=O)c1ccc(C(=O)NC2CC(=O)N(c3ccc4c(c3)OCCO4)C2)cc1 (stereo unspecified) returned NTMT1 inhibitor 89.1µM, GALC G270D act inactive and FH mod inactive.
COc1cc(Nc2nc(-c3ccncc3)nc3ccccc23)ccc1Cl was read as NTMT1 inhibitor inactive.
Cc1cccc(Cn2c(C)c(C)c3cc(C(=O)NCc4ccc(C)o4)ccc32)c1 was read as NTMT1 inhibitor inactive, GALC G270D act inactive and FH mod inconclusive.
COC(=O)c1ccc(O)c2ncc(N(C)C)cc12 was read as NTMT1 inhibitor inactive.
Screening C=CC(C)(CC/C=C(\C)C(=O)OC)OC1OC(COC(=O)CC(C)(O)CC(=O)O)C(O)C(O)C1O (stereo unspecified) returned NTMT1 inhibitor inactive and FH mod inactive.
Screening C#Cc1cccc(Nc2ncnc3cc(OCCOC)c(OCCO)cc23)c1 returned NTMT1 inhibitor 35.5µM and FH mod inactive.
Cc1ccc(OCCn2c(CCNC(=O)c3ccncc3)nc3ccccc32)cc1 was read as NTMT1 inhibitor inactive.
Screening CC1=C(/C=C/C(C)=C/C=C/C(C)=C/C(=O)O)C(C)(C)CCC1 returned NTMT1 inhibitor 79.4µM!, GALC G270D act inactive and FH mod inconclusive.
Nc1nnc2c(n1)[nH]c1ccccc12 was read as NTMT1 inhibitor inactive, GALC G270D act inactive and FH mod inactive.
C=C1CC2C3(C)C(O)CC(=O)C(C)(C)C3C(O)C(OC(C)=O)C2(C)C2C(=O)OC(C)(C(=O)OC)C(=O)C12C (stereo unspecified) was read as NTMT1 inhibitor inactive and FH mod inactive.
CCC(=O)Oc1ccc(/C=C(\C#N)c2nc3ccccc3[nH]2)cc1OC was read as NTMT1 inhibitor 25.1µM, GALC G270D act inactive and FH mod inactive.

Source: PubChem
